# According to PubChem BioAssay AID588689 (Southern Research Specialized Biocontainment Screening …, 2011):
# Screen size: about 340,000 compounds; about 1,000 (0.29%) were called active. Cut-off read from the data, not from the text of the source: inconclusive = inhibition above about 29% without an active follow-up result; inactive = below that. The list is a sample of the results. Entries with a potency or affinity are not part of this list.
# Molecular target: Genome polyprotein (Dengue virus type 2 (strain 16681-PDK53)) (UniProt P29991)
# Assay: flavivirus cap methylation enzyme inhibition – biochemical, confirmation dose response, primary screen (AID 588689)
# Details: Dengue-2 NS5 methyltransferase capping enzyme assay, at 25 µM, stronger effect = higher value
# [1] = measured here: pilot screen replicate inhibition
# Chain of Genome polyprotein (Dengue virus type 2 (strain 16681-PDK53)) (P29991 whole entry, looked up): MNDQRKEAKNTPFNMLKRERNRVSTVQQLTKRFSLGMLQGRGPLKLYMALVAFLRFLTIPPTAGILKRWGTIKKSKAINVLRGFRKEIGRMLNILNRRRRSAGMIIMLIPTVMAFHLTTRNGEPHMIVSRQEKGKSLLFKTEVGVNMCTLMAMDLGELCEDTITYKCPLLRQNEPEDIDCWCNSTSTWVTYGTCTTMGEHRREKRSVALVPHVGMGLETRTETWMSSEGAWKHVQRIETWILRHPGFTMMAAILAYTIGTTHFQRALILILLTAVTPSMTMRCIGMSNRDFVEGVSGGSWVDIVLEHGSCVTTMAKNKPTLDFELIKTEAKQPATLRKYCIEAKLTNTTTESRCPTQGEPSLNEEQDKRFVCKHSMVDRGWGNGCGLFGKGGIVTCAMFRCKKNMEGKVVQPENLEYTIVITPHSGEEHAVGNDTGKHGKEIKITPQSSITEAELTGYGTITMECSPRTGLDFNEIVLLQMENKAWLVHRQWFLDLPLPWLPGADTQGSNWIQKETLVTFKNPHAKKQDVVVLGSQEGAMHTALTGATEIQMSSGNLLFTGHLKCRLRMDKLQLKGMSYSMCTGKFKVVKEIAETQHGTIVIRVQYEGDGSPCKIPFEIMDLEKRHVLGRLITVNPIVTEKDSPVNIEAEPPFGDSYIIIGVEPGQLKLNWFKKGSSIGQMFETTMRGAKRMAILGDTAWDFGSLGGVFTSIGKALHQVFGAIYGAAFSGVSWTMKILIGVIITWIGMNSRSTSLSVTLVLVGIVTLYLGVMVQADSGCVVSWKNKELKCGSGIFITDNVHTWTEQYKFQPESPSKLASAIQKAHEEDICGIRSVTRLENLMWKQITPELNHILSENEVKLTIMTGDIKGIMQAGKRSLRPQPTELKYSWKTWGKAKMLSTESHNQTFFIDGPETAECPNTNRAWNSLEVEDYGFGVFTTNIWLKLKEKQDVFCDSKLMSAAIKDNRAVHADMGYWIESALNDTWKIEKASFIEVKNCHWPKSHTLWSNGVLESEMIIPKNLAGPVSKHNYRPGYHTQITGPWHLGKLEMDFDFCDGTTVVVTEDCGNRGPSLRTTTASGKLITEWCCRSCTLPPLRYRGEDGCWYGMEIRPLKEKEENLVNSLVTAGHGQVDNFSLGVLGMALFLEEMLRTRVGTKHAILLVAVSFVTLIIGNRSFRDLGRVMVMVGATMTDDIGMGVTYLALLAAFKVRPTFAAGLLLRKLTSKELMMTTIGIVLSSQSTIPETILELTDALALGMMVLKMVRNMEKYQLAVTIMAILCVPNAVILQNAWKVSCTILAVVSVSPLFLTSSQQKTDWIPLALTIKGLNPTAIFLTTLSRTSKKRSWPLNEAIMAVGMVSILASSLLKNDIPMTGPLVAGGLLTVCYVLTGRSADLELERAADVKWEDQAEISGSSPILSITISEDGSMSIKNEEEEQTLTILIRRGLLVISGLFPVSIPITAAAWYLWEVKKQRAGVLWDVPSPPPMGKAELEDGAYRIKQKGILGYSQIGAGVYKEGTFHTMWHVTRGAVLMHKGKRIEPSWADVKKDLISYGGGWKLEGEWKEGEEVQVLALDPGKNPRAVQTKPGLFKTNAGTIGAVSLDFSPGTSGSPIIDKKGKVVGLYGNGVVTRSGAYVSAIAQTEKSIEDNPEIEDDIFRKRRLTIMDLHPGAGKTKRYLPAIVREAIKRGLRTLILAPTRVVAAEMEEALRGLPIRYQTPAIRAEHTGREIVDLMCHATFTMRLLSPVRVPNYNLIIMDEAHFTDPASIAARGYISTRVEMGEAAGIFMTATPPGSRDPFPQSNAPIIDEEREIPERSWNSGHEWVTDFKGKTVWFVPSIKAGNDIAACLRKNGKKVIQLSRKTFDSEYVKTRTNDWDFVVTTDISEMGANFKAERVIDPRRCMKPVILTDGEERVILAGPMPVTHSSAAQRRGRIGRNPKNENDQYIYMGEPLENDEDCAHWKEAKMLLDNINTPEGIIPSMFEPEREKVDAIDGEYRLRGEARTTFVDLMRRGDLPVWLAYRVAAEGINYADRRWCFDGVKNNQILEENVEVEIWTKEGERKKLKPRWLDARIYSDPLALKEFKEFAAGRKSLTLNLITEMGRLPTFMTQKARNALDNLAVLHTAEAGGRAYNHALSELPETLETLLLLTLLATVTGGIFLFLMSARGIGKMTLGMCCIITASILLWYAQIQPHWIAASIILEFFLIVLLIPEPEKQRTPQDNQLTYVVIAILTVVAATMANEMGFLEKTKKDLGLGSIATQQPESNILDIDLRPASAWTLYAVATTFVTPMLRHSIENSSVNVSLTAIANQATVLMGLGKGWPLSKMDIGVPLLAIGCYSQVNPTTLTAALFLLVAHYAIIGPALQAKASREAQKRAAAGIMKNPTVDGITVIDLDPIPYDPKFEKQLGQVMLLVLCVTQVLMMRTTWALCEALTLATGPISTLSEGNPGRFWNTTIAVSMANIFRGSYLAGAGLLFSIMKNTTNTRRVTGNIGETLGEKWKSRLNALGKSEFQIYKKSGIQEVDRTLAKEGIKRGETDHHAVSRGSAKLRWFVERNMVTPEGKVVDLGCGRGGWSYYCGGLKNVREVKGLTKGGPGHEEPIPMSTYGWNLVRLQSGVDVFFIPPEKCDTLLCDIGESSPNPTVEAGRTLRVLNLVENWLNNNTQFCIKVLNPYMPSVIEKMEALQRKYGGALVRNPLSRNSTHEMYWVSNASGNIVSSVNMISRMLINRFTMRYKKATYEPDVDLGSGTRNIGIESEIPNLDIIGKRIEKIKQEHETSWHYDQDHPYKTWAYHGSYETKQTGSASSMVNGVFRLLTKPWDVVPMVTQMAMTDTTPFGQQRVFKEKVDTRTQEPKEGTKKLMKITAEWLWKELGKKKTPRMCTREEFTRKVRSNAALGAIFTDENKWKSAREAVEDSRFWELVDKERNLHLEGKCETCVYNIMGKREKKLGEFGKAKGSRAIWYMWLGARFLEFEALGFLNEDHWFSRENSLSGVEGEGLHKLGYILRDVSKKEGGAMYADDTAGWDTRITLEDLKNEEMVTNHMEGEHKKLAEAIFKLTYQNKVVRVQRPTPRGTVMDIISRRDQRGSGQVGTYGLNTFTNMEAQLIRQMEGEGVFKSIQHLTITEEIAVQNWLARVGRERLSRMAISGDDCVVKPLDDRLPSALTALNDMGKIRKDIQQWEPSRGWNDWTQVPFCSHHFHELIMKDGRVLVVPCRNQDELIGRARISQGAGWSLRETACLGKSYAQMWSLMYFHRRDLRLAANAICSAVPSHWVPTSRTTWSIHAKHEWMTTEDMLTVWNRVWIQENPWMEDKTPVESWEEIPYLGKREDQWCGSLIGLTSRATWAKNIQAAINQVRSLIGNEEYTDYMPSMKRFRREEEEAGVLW
Structure (SMILES),inhibition,inhibition [1]
O=S(=O)(Nc1ccc2cn[nH]c2c1)c1ccc(Cl)cc1,-2.71% (inactive),–
O=C1C(Cl)=C(NCCCO)C(=O)c2ccccc21,-6.93% (inactive),–
O=C1C(Cl)=C(Nc2ccc(O)cc2)C(=O)c2ccccc21,27.1% (inactive),–
O=C1C(Cl)=C(Nc2ccccc2)C(=O)c2ccccc21,5.85% (inactive),–
O=C(O)c1cccc(NC2=C(n3nnc4ccccc43)C(=O)c3ccccc3C2=O)c1,0.29% (inactive),–
Cc1ccc(NC2=C(Cl)C(=O)c3ccccc3C2=O)cc1,-0.64% (inactive),–
O=C(O)c1cccc(NC2=C(N3CCOCC3)C(=O)c3ccccc3C2=O)c1,15% (inactive),–
CCNC1=C(Cl)C(=O)c2ccccc2C1=O,6.43% (inactive),–
CCOC(=O)CSc1nnc(-c2cccs2)n1-c1ccccc1,-7.23% (inactive),–
COc1ccc(C)cc1NC(=O)NNC(=O)c1ccoc1C,5.8% (inactive),–
COc1cccc(NC(=O)CN2CCC(NC(=O)c3ccccc3C)CC2)c1,-2.2% (inactive),–
Cc1ccc(NC2=C(NC(=O)c3ccccc3)C(=O)c3ccccc3C2=O)cc1Cl,26.9% (inactive),–
Cc1cccc(NC2=C(NCCO)C(=O)c3ccccc3C2=O)c1,1.45% (inactive),–
C=CCOc1ccc(/C=C/C(=O)OCC(=O)NCCCc2ccccc2)cc1,0% (inactive),–
Cn1c(NC(=O)c2ccc(C(C)(C)C)cc2)cc(=O)n(C)c1=O,2.78% (inactive),–
O=C(c1cccnc1)N1CCN(CCCc2ccccc2)CC1,-7.9% (inactive),–
COc1ccc(/C=C2/SC(=S)N(CCC(=O)O)C2=O)cc1,4.79% (inactive),–
COc1cccc(/C=C2\SC(=S)N(CCC(=O)Nc3ccc(O)cc3)C2=O)c1,3.49% (inactive),–
Cc1ccc(NC(=O)COc2cccc(/C=C3\SC(=S)N(CCC(=O)O)C3=O)c2)cc1Cl,0.88% (inactive),–
O=C(O)CCN1C(=O)/C(=C\c2cccc(OCc3ccccc3)c2)SC1=S,40.6% (inactive),–
O=C(COC(=O)c1cc(S(=O)(=O)N2CCOCC2)ccc1F)NCc1ccc2c(c1)OCO2,-7.39% (inactive),–
C/C(CCc1ccccc1)=N/NC(=O)C(=O)NC(C)c1ccccc1 (centres undefined),-9.31% (inactive),–
O=C(c1cnn(-c2ccccc2)c1)c1ccccc1O,4.45% (inactive),–
CCc1cc(C(=O)Cc2cnn(-c3ccccc3)c2)c(O)cc1O,5.45% (inactive),-6.54%

Structure (SMILES),inhibition,inhibition [1]
O=C(Cc1ccc(Br)cc1)Nc1nc2ccccc2[nH]1,3.24% (inactive),–
COc1cccc(C(=O)N/N=C/c2ccc(OC)c(COc3ccccc3C(N)=O)c2)c1,3.25% (inactive),–
C=CCn1c(SCC(=O)NC(=O)NCCC)nnc1C1CCCCC1,3.46% (inactive),–
O=C1c2ccccc2CCC12OC2c1ccc([N+](=O)[O-])cc1 (centres undefined),-3.43% (inactive),–
CCSc1nc2cc(OC)c(OC)cc2c(=O)n1CC,2.71% (inactive),–
COc1cccc(C(c2c(O)nc(SC)n(C)c2=O)c2c(O)nc(SC)n(C)c2=O)c1,16.2% (inactive),-1.21%
COc1ccc(C(c2c(O)nc(SC)n(C)c2=O)c2c(O)nc(SC)n(C)c2=O)cc1O,-4.46% (inactive),–
CCn1c(SCC(N)=O)nnc1-c1ccc(OC)c(OC)c1,-2.41% (inactive),–
CCOc1ccc(-c2cn(-c3ccc(OC)cc3)c(SC)n2)cc1,-2.59% (inactive),–
CCOc1ccc(C(=O)CSc2nnc(C3CC3)n2C)cc1,-4.8% (inactive),–
COCCn1c(C)nnc1SCC(=O)NNC(=O)c1ccc(Br)cc1,-3.23% (inactive),–
O=C(ONC(=O)C1C2C=CC(C2)C1C(=O)NOC(=O)c1ccccc1)c1ccccc1 (centres undefined),-1.55% (inactive),–
O=C(CC1SCCNC1=O)Nc1ccccc1Cl (centres undefined),0% (inactive),–
COc1ccccc1C(=O)NCC(=O)N/N=C/c1cn[nH]c1-c1ccccc1,-1.82% (inactive),–
Cc1c(OC(C)C(=O)NCC(O)c2ccccc2)ccc2c3c(c(=O)oc12)CCCC3 (centres undefined),2.62% (inactive),–
CN1CCc2c(sc(NC(=O)c3ccc([N+](=O)[O-])o3)c2C(N)=O)C1,6.69% (inactive),–
CC(C)N1CCc2c(sc(NC(=O)c3ccc([N+](=O)[O-])o3)c2C(N)=O)C1,-6.69% (inactive),–
COc1ccc(C(CNC(=O)c2ccc(-c3ccccc3Cl)o2)N2CCCC2)cc1 (centres undefined),1.14% (inactive),–
NS(=O)(=O)c1ccc(CCNC(=O)Nc2ccc(Cl)c(Cl)c2)cc1,-1.37% (inactive),–
CCc1c(C(=O)N2CCOCC2)csc1C,-2.41% (inactive),–
O=C(c1ccccc1)c1cn[nH]c1-c1ccccc1O,-2.78% (inactive),–
Cc1nc(COC(=O)c2ccc(CO)cc2)cs1,-2.35% (inactive),–
COc1ccc(C(=O)OCc2csc(C)n2)c(O)c1,-2.19% (inactive),–
